{
  "source": "paper PMC4552634",
  "about": "“A New Set of Chemical Starting Points with Plasmodium falciparum Transmission-Blocking Potential for Antimalarial Drug Discovery” (PLoS ONE, 2015)",
  "note": "The whole screen tested about 13,000 compounds, of which about 3,200 (25%) showed an effect of 50% or more. The list shows a part of the results.",
  "data": [
    {"tested_on": "P. falciparum stage V gametocytes", "set-up": "BacTiter-Glo ATP luminescence viability of purified stage V gametocytes in 384-well plates, per cent inhibition versus DMSO", "conditions": "48 h, 5 µM; inhibitor", "units": {"% Inhibition": "%"}, "values": [
      {"smiles": "CCOC(=O)C(C(=O)OCC)c1nc(C)ns1", "note": "[TCMDC-131370]", "% Inhibition": 6.156},
      {"smiles": "O=C(Nc1cccc(C(F)(F)F)c1)c1cccc(S(=O)(=O)NCC2CCCN2CC2CCCCC2)c1", "note": "(stereo not shown) [TCMDC-133687]", "% Inhibition": -58.72},
      {"smiles": "COc1cccc(Nc2nc(N)c3ccccc3n2)c1.Cl", "note": "[TCMDC-123746]", "% Inhibition": 24.77},
      {"smiles": "O=C(C=Cc1ccc(Cl)c(Cl)c1)NCCCCCN1CCCC(CCCNC(=O)/C=C/c2ccccc2)C1", "note": "(stereo not drawn) [TCMDC-139577]", "% Inhibition": 89.65},
      {"smiles": "COc1ccc2nccc([C@@H](O)CN3CCC(NCc4cc5c(F)ccc(F)c5[nH]4)CC3)c2n1", "note": "[TCMDC-140749]", "% Inhibition": 33.6},
      {"smiles": "CC(C)c1ccc(C2CCN(CCCCNC(=O)c3ccc(NC(=O)c4ccc(C(F)(F)F)cc4)cc3)CC2)c(O)c1", "note": "[TCMDC-138527]", "% Inhibition": 105.5},
      {"smiles": "CCCCCN1CCC(NS(=O)(=O)c2cccc(C(=O)Nc3ccc(C(F)(F)F)cc3)c2)C1", "note": "(stereo not shown) [TCMDC-132486]", "% Inhibition": -23.98},
      {"smiles": "Cc1ccc(OC2CCN(CCCCC3(C)C(=O)Nc4ccccc43)CC2)cc1", "note": "(stereo not shown) [TCMDC-140795]", "% Inhibition": -17.97},
      {"smiles": "N#Cc1cccc(-c2ccc(C(=O)Nc3ccc4c(c3)CCN(C3CCC3)CC4)cn2)c1", "note": "[TCMDC-135996]", "% Inhibition": -32.92},
      {"smiles": "Cc1cccc2nc(-c3ccc(-c4cccc(CNCc5ccc(CN)cc5)c4)s3)[nH]c12.O=C(O)C(F)(F)F", "note": "[TCMDC-132812]", "% Inhibition": 115.3},
      {"smiles": "Cc1cc(F)ccc1[C@H]1C[C@H](N2CCOCC2)CCN1C(=O)N(C)[C@@H](C)c1cc(C(F)(F)F)cc(C(F)(F)F)c1", "note": "[TCMDC-138838]", "% Inhibition": 17.17},
      {"smiles": "CN1CCN(c2cccc(-c3nnc(-c4ccc(OCC(=O)NCc5ccc(C(F)(F)F)cc5)c([N+](=O)[O-])c4)o3)c2)CC1", "note": "[TCMDC-134942]", "% Inhibition": 2.294},
      {"smiles": "Cc1ccc(Cc2cnc(CN3CCCCC3)c(O)c2)cc1", "note": "[TCMDC-125485]", "% Inhibition": 30.78},
      {"smiles": "Cc1ccc(CNC(=O)[C@H](CCCN)Nc2nc(NCC3CCCCC3)ncc2C)cc1", "note": "[TCMDC-134754]", "% Inhibition": 82.69},
      {"smiles": "O=C(NCCCCCN1CCC(c2ccc(O)cc2)CC1)c1ccc(-c2ccccc2)cc1", "note": "[TCMDC-139196]", "% Inhibition": -56.25},
      {"smiles": "CN(C)Cc1c(O)ccc2[nH]c(-c3ccc(F)cc3F)nc12", "note": "[TCMDC-136534]", "% Inhibition": 71.11},
      {"smiles": "Cn1cnc2nc(NCCc3ccccc3)nc(NCc3cccc4ccccc34)c21", "note": "[TCMDC-131862]", "% Inhibition": 52.06},
      {"smiles": "C[C@H](Cc1ccc(OCCCCCCOc2ccc(C[C@@H](C)N[C@H](C)c3ccccc3)cc2)cc1)NC[C@H](O)c1cccc(Cl)c1", "note": "[TCMDC-131564]", "% Inhibition": 103.4},
      {"smiles": "CC(C)Nc1nc(NCCc2cnc[nH]2)nc(Nc2ccc(Oc3ccccc3)cc2)n1", "note": "[TCMDC-139746]", "% Inhibition": -7.765},
      {"smiles": "CCOC(=O)c1c(C)n(-c2ccccc2)c2ccc(O)cc12", "note": "[TCMDC-125483]", "% Inhibition": -27.27},
      {"smiles": "CN(C)CCCOc1cccc(CCNCc2cccc(Oc3ccc(Cl)cc3)c2)c1", "note": "[TCMDC-140091]", "% Inhibition": 58.44},
      {"smiles": "O=C(NCCN1CCCCC1)c1ccc(CNC(=O)c2ccc(O)c(-c3cccc(C(F)(F)F)c3)c2)cc1", "note": "[TCMDC-140817]", "% Inhibition": 7.187},
      {"smiles": "O=C(NC1CCCCN(Cc2ccccc2O)C1)c1ccc(-c2ccccc2)cc1", "note": "(stereo not shown) [TCMDC-141746]", "% Inhibition": 61.29},
      {"smiles": "CC(C)C[C@@H](CNC[C@H](CC(C)C)NC(=O)OC(C)(C)C)NC(=O)OC(C)(C)C", "note": "[TCMDC-132080]", "% Inhibition": -74.95},
      {"smiles": "Cc1cc(OCCCN2CCCCC2)ccc1NC(=O)COc1ccc(Cl)cc1C(=O)c1cc(Cl)cc(C#N)c1", "note": "[TCMDC-134725]", "% Inhibition": 48.49},
      {"smiles": "Clc1ccc(-c2cnc3ccc(NCCc4cccnc4)nn23)cc1", "note": "[TCMDC-136680]", "% Inhibition": -25.41},
      {"smiles": "Cc1cc(-c2ccc3c(c2)CCN(CCC2CCC(NC(=O)/C=C/c4ccc(F)cc4)CC2)CC3)on1", "note": "(stereo not shown) [TCMDC-139926]", "% Inhibition": -90.16},
      {"smiles": "Cc1cc(-c2ccc3c(c2)CCN(CCCOc2ccc4c(c2)CCN4C(=O)/C=C/c2ccccc2Cl)CC3)no1", "note": "[TCMDC-141470]", "% Inhibition": 81.48},
      {"smiles": "O=c1cc(NCCCCNCc2cccc(Br)c2)[nH]c2ccccc12", "note": "[TCMDC-139312]", "% Inhibition": -82.6},
      {"smiles": "O=C(Nc1ccc(-c2ccc(-c3nc4ccccc4[nH]3)cc2)cc1)Nc1ccc(Cl)c(Cl)c1", "note": "[TCMDC-133279]", "% Inhibition": -60.39},
      {"smiles": "CC[C@H]1CN2CC[C@H]1C[C@H]2[C@H](O)c1ccnc2ccc(OC)cc12", "note": "[TCMDC-123485]", "% Inhibition": -3.295},
      {"smiles": "CCCc1cc(NC2CCN(C)CC2)nc(Nc2ccc(F)cc2)n1", "note": "[TCMDC-134004]", "% Inhibition": 57.16},
      {"smiles": "CC(=O)Nc1ccc(CN2CCC(NC(=O)c3ccc(-c4ccc(N(C)C)cc4)s3)CC2)cc1", "note": "[TCMDC-134336]", "% Inhibition": 72.62},
      {"smiles": "CN(C)CCN(C)Cc1ccc(-c2ccc3c(Nc4ccc(Cl)cc4F)ccnc3c2)o1", "note": "[TCMDC-138388]", "% Inhibition": 33.59},
      {"smiles": "CN1CCCN(Cc2ccc(-c3cccc(NC(=O)c4cccc(C#N)c4)c3)cc2)CC1", "note": "[TCMDC-132648]", "% Inhibition": 64.68},
      {"smiles": "COc1ccc2nccc([C@@H](O)CN3CCC(NC(=O)Cn4nc(-c5ccc(C(F)(F)F)cc5)ccc4=O)CC3)c2c1", "note": "[TCMDC-141042]", "% Inhibition": -2.454},
      {"smiles": "COc1ccc(O)c(C(=O)NCCc2ccc(OC)c(-c3ccc(C(C)(C)C)cc3)c2)c1", "note": "[TCMDC-136183]", "% Inhibition": 40.96},
      {"smiles": "COc1ccc(CN(C)CCOc2ccc(NC(=O)c3cccc4c(=O)c5cc(SC)ccc5[nH]c34)cc2)cc1OC", "note": "[TCMDC-131956]", "% Inhibition": 28.02},
      {"smiles": "COc1ccc(-c2cc(C(=O)Nc3ccc4nc(-c5ccccc5)[nH]c4c3)[nH]n2)cc1", "note": "[TCMDC-134399]", "% Inhibition": -1.351},
      {"smiles": "O=C1C2C(c3ccc(Cl)c(Cl)c3)N3CC(OCc4ccccc4)CC3(C(=O)O)C2C(=O)N1c1ccc(Br)cc1", "note": "(stereo not drawn) [TCMDC-139263]", "% Inhibition": 16.51},
      {"smiles": "O=C(Nc1ccc(Cl)cc1)c1ccc(CN2CCCN(Cc3cccc(O)c3)CC2)cc1", "note": "[TCMDC-136406]", "% Inhibition": -22.52},
      {"smiles": "C=CCN(C(=O)c1ccc(Cl)c([N+](=O)[O-])c1)c1nc(-c2ccccc2)cs1", "note": "[TCMDC-124436]", "% Inhibition": 137},
      {"smiles": "Cc1cc(C2CCN(CCCCNC(=O)c3ccc(NC(=O)c4ccc(Cl)cc4)cc3)CC2)c(C)cc1OCc1ccncc1", "note": "[TCMDC-138308]", "% Inhibition": 71.5},
      {"smiles": "N#Cc1ccc(-c2cnc3ccc(NCCc4cccnc4)nn23)cc1", "note": "[TCMDC-136679]", "% Inhibition": 23.92},
      {"smiles": "O=C(c1ccc(-c2cnc3[nH]cc(-c4ccc(C(=O)N5CCOCC5)cc4)c3c2)cc1)N1CCOCC1", "note": "[TCMDC-132781]", "% Inhibition": -2.017},
      {"smiles": "CC(C)Cc1ccc(N2CCN(CCCCNC(=O)c3ccc(NC(=O)c4cc(C(F)(F)F)cc(C(F)(F)F)c4)cc3)CC2)cc1", "note": "[TCMDC-138252]", "% Inhibition": 6.749}
    ]}
  ]
}
